ELG1 repair inh = inhibitors of ELG1-dependent DNA repair in HEK293T cells | actives 2.3% (n = 330,000) | HEK293T ELG1-luciferase reporter, luminescence, 16 h; DNA damage induced by 5-fluorouridine | Potency, µM (highest dose often 46.1 µM), actives largely listed as inhibitors; further: nearly all actives have a fitted effect of over 55% in size
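Step one: seed 2,000 cells per well. Step two: pin-transfer compound or DMSO alongside 5-fluorouridine. Step three: incubate 16 hr, 37 °C, 5% CO2. Step four: add ONE-Glo, wait 30 min, read luminescence.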
NPC1 prom act = NPC1 promoter activation. AID 485313. Huh7 NPC1 promoter luciferase reporter, 24 h. Potency, µM (series often up to 9.22 µM), usual class: activators. actives 2.4% (n = 320,000); further: nearly all actives have a fitted effect of over 60% in size
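Huh7 cells stably carrying NPC1 promoter–luciferase, plated in Opti-MEM with 10% FBS for 2 h, were exposed to compound in DMSO for 24 h at 37 °C; luciferase reagent was added for 10 min and luminescence read.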
Rab9 prom act = activators of Rab9 promoter | Huh7 Rab9 promoter-luciferase reporter, luminescence, 24 h | Potency, µM (titrated, usually from 9.22 µM), most hits filed as activators | actives 2.8% (n = 320,000) | AID 485297; further: nearly all actives have a fitted effect of over 60% in size
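Measured in stably transfected Huh7 cells bearing a Rab9 promoter–luciferase construct: 24 h compound treatment at 37 °C, followed by luminescence detection.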
FLuc modulator = inhibits or activates purified firefly luciferase, miR-21 counter-screen; purified FLuc, Km substrates, luminescence inhibition; Potency, µM (series often up to 57.5 µM), hits mostly inhibitors; actives 6.9% (n = 360,000); further: nearly all actives have a fitted effect of over 55% in size
Target sequence (P08659 whole entry, looked up): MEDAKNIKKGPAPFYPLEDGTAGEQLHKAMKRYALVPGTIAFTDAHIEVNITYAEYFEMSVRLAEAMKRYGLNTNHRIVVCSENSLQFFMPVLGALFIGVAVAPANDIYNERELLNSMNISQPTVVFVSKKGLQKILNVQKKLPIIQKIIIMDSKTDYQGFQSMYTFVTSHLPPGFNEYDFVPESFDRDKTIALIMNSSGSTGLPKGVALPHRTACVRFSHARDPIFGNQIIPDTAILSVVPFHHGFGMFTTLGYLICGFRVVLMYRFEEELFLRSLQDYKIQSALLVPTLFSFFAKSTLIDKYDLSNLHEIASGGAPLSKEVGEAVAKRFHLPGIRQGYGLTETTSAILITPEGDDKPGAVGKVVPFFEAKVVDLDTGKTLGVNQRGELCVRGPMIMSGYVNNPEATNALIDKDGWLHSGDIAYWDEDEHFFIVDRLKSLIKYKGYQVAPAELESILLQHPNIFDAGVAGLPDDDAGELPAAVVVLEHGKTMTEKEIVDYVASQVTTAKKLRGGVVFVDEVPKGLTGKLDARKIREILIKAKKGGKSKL
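Purified P. pyralis luciferase (10nM final) with 10uM D-luciferin and 10uM ATP (Km levels) in 50mM Tris acetate pH 7.5, 10mM Mg acetate, 0.01% Tween-20, 0.05% BSA; qHTS 6-point titration, ~60 µM downward; luminescence read.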
ELG1 genotoxic = induces genotoxicity in HEK293T cells with luciferase-tagged ELG1. HEK293T ELG1-luciferase reporter, luminescence, 16 h. actives 1.3% (n = 330,000). Potency, µM (series often up to 46 µM), actives largely listed as activators; further: nearly all actives have a fitted effect of over 60% in size
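Luminescence read-out: rising ELG1-luciferase signal, reflecting elevated ELG1 protein under genetic stress, flags genotoxic compounds. Cells were treated for 16 hr at 37 °C before ONE-Glo detection.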
SMN2 splice enh = enhancers of SMN2 splice variant expression; actives 2.8% (n = 210,000); AID 1458; HEK293 SMN2-luciferase splicing reporter, luminescence, 30-36 h; Potency, µM (titrated, usually from 46.1 µM), most hits filed as activators; further: nearly all actives have a fitted effect of over 55% in size
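HEK293 cells carry an SMN2 minigene-luciferase reporter in which exon 7 inclusion puts luciferase in frame. Cells were seeded at 2000 cells/well, attached for 10-12 hours, then exposed to compounds for 30-36 hours at 37C before ONE-Glo luminescence.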
Of the large screens only hits and unclear results are named; the others gave an inactive call. This is a sample that favours compounds with a hit; in the whole collection about 9.4% have one here. The call rests on the fitted dose curve; in most records, active means well fitted curve in the direction sought with a large enough effect; inconclusive means small, poorly fitted or top-dose-only effect, or another doubt; inactive means no such curve, though single readings can be large; an effect the other way counts as inactive or inconclusive.

Cc1ccc(C)c(CSc2nc(-c3ccccc3F)nc3c2Cc2c(CO)cnc(C)c2O3)c1	none (no result: ELG1 repair inh, NPC1 prom act, Rab9 prom act, ELG1 genotoxic, SMN2 splice enh)
COc1ccc(-n2c(SCC(=O)Nc3sc4c(c3C#N)CCCC4)nnc2-c2ccccc2OC)cc1	ELG1 repair inh 26µM
CC(=O)NS(=O)(=O)c1ccc(NC(=O)c2cc(-c3ccc(C)c(C)c3)nc3ccccc23)cc1	ELG1 repair inh inconclusive, FLuc modulator 1.3µM
Cc1ccc(NC(=S)Nc2cccc(-c3n[nH]c(=S)o3)c2)cc1	Rab9 prom act inconclusive, FLuc modulator 17µM (no result: SMN2 splice enh)
O=C(CSc1ncc(-c2ccccc2)[nH]1)Nc1cccc(Br)c1	FLuc modulator inconclusive (no result: ELG1 repair inh, NPC1 prom act, Rab9 prom act, ELG1 genotoxic)
CC(=O)Nc1ccc(-c2cc(C(=O)O)c3ccccc3n2)cc1	FLuc modulator 3.4µM (no result: SMN2 splice enh)
CCc1sc(Nc2ccc(C)cc2Br)nc1-c1cc2cccc(OC)c2oc1=O	none (no result: ELG1 repair inh, NPC1 prom act, Rab9 prom act, ELG1 genotoxic, SMN2 splice enh)
O=C(OCc1cc(=O)n2c(n1)sc1ccccc12)c1ccc(O)cc1	ELG1 repair inh inconclusive, FLuc modulator inconclusive, ELG1 genotoxic inconclusive, SMN2 splice enh 20µM
COc1cc(C2CC(=O)Nc3cc4c(cc32)OCCO4)cc(OC)c1O (configuration not stated)	none (no result: ELG1 repair inh, NPC1 prom act, Rab9 prom act, ELG1 genotoxic)
N#Cc1ccccc1NC(=O)Nc1cccc(Cl)c1	FLuc modulator inconclusive (no result: ELG1 repair inh, NPC1 prom act, Rab9 prom act, ELG1 genotoxic)
O=S(=O)(c1ccc2ccccc2c1)N1CCN(C(=S)Nc2ccc(F)c(Cl)c2)CC1	ELG1 repair inh inconclusive
COc1cccc(OCC(=O)Nc2nnc3n2CCS3)c1	none (no result: ELG1 repair inh, NPC1 prom act, Rab9 prom act, ELG1 genotoxic, SMN2 splice enh)
CN(C)c1ccc(C(O)Cc2nc3ccccc3n2C)cc1 (configuration not stated)	ELG1 repair inh inconclusive, NPC1 prom act inconclusive, Rab9 prom act inconclusive, FLuc modulator inconclusive, ELG1 genotoxic 4.6µM (no result: SMN2 splice enh)
O=S(=O)(c1ccc(-n2cnnn2)cc1)N1CCN(c2cccc(C(F)(F)F)c2)CC1	none (no result: ELG1 repair inh, NPC1 prom act, Rab9 prom act, ELG1 genotoxic)
O=C(COC(=O)c1cccc(NC(=O)c2ccco2)c1)c1ccc(Br)cc1	NPC1 prom act inconclusive, Rab9 prom act inconclusive, FLuc modulator 1.7µM
Cc1ccnc(NS(=O)(=O)c2ccc(NC(=O)c3cc(-c4ccccc4)nc4ccccc34)cc2)n1	FLuc modulator inconclusive
Cn1cccc1/C=C1/SC(=S)N(CC(=O)O)C1=O	FLuc modulator inconclusive
C=CCn1c(SCC(=O)NCC2CCCO2)nc2c([nH]c3ccccc32)c1=O (configuration not stated)	ELG1 repair inh 4.11µM (no result: SMN2 splice enh)
CC(C)[C@@]1(c2ccc(Cl)cc2)ON(c2ccccc2C(F)(F)F)C1=O	none (no result: SMN2 splice enh)
Cc1cc2nc(-c3ccc(SCC(=O)Nc4ccc(S(=O)(=O)NC5CC5)cc4)nc3)[nH]c2cc1C	ELG1 repair inh inconclusive, NPC1 prom act 2.82µM, Rab9 prom act 1.41µM, FLuc modulator 0.107µM, ELG1 genotoxic inconclusive, SMN2 splice enh 3.55µM
CC(C)(CNC(=O)/C=C/c1ccc(F)cc1)CNC(=O)/C=C/c1ccc(F)cc1	ELG1 repair inh 23µM, FLuc modulator inconclusive
COc1ccc2[nH]c3nc(SCc4nnc(-c5ccccc5)o4)nnc3c2c1	ELG1 repair inh 16.4µM
COc1ccc(OC)c(-n2c(N)c(C(=O)NCC3CCCO3)c3nc4ccccc4nc32)c1 (configuration not stated)	ELG1 repair inh 16.4µM
CN1CCS/C1=C\C=C1/SC(=S)N(CC(=O)O)C1=O	FLuc modulator 13.5µM
Cc1cccc(N=CC=C2OC(C)(C)C(C)(C)O2)c1	ELG1 repair inh inconclusive, FLuc modulator inconclusive
COc1ccc(CCNc2nc(-c3ccncc3)cs2)cc1OC	ELG1 repair inh inconclusive, FLuc modulator 21µM (no result: SMN2 splice enh)
Cc1ccc(OCCCC(=O)Nc2sc3c(c2C(N)=O)CCCC3)cc1	FLuc modulator inconclusive (no result: ELG1 repair inh, NPC1 prom act, Rab9 prom act, ELG1 genotoxic)
COc1ccc(-n2nc(C(=O)NCC(=O)O)c3ccccc3c2=O)cc1	none (no result: SMN2 splice enh)
Cc1ccc2nc3sc(C(=O)Nc4ccc(F)cc4)cc3cc2c1	none (no result: ELG1 repair inh, ELG1 genotoxic, SMN2 splice enh)
Cc1ccc2nc(SCC(=O)Nc3cc(C)on3)[nH]c2c1	none
Fc1ccccc1-n1ncc2c1ncn1nc(Cc3ccccc3)nc21	FLuc modulator 6.01µM, SMN2 splice enh 11.2µM (no result: ELG1 repair inh, NPC1 prom act, Rab9 prom act, ELG1 genotoxic)
Cc1ccccc1NC(=S)NNC(=O)c1csc2c1CCC(C)C2 (configuration not stated)	ELG1 repair inh inconclusive, NPC1 prom act 3.2µM, Rab9 prom act 2.2µM, FLuc modulator 2.4µM, ELG1 genotoxic inconclusive
NC(=O)/N=C(\N)NC(=O)c1ccccc1	none (no result: ELG1 repair inh, NPC1 prom act, Rab9 prom act, FLuc modulator, ELG1 genotoxic)
CCc1ccc2[nH]c3nc(SCc4nnc(-c5ccccc5)o4)nnc3c2c1	none (no result: SMN2 splice enh)
CCn1c(/C(C#N)=C/c2ccccc2Cl)nc2ccccc21	FLuc modulator 5.4µM (no result: ELG1 repair inh, NPC1 prom act, Rab9 prom act, ELG1 genotoxic, SMN2 splice enh)
CCCCN1C(=O)/C(=C/C=C2/CC(C)(C)CN2C)SC1=S	ELG1 repair inh inconclusive, Rab9 prom act inconclusive, FLuc modulator 9.53µM, ELG1 genotoxic inconclusive
Cc1sc2ncn(CC(=O)N(C)c3cccc(C(F)(F)F)c3)c(=O)c2c1S(=O)(=O)N1CCN(c2ncccn2)CC1	none (no result: ELG1 repair inh, NPC1 prom act, Rab9 prom act, ELG1 genotoxic)
C=CCOc1ccc(C=Nc2ccc(OC)cc2)c(O)c1	FLuc modulator 8.49µM (no result: SMN2 splice enh)
COc1ccc(Cn2c(CO)cnc2SCc2ccc(C)cc2)cc1	FLuc modulator 17µM (no result: ELG1 repair inh, NPC1 prom act, Rab9 prom act, ELG1 genotoxic, SMN2 splice enh)
CC(C)NC(=O)CSc1nnc(-c2ccc(C(C)(C)C)cc2)n1C	FLuc modulator inconclusive
O=C(O)c1cc(NC(=O)c2ccc(Br)cc2)cc(NC(=O)c2ccc(Br)cc2)c1	FLuc modulator 21µM (no result: SMN2 splice enh)
NC(=O)C1CCN(c2nc(-c3ccccc3Cl)cs2)CC1	none (no result: ELG1 repair inh, NPC1 prom act, Rab9 prom act, ELG1 genotoxic, SMN2 splice enh)
Cc1cc(-c2ccc(C)c(S(=O)(=O)NC(c3cccs3)C(C)C)c2)on1 (configuration not stated)	none (no result: ELG1 repair inh, NPC1 prom act, Rab9 prom act, ELG1 genotoxic, SMN2 splice enh)
Cc1cccc(NC(=O)c2cnn(-c3ccccc3)c2-n2cccc2)c1C	none (no result: ELG1 repair inh, NPC1 prom act, Rab9 prom act, ELG1 genotoxic)
O=C(NCc1ccc(Cl)cc1)C1CCN(c2nn3cc(-c4ccc(F)cc4)nc3s2)CC1	none (no result: ELG1 repair inh, NPC1 prom act, Rab9 prom act, ELG1 genotoxic, SMN2 splice enh)
C/C(=N/NC(=O)c1ccc(Br)o1)c1cccc(NC(=O)c2ccc(F)cc2)c1	ELG1 repair inh inconclusive, FLuc modulator 11µM (no result: SMN2 splice enh)

Screens: PubChem, National Center for Advancing Translational Sciences (NCATS)
